According to PubChem BioAssay:
The source made the active and inactive calls. Unless noted, how the calls were made is not given here.

Tests used:
[1] = resazurin metabolic signal in HepG2 cells – cell-based, resazurin fluorescence, 24 h, PK04 Diversity Set, profiling panel (AID 1172); settings: HepG2 viability, higher = more signal; further: test concentration not given here
[2] = budding yeast growth changes without added modifier – OD600, strain BY4716, 24 h, basal condition, primary screen (AID 1173); settings: S. cerevisiae BY4716 growth, OD600, 24 h; higher = more signal, called active from +8 up or from −8 down
[3] = viability profiling in MM1S myeloma cells – cell-based, resazurin fluorescence, basal, 24 h, PK04 Diversity Set, profiling panel (AID 1174); settings: higher = more signal, called active from +8 up or from −8 down;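 further: MM1S multiple myeloma cell line; test concentration not given here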
[4] = target: Dihydroorotate dehydrogenase (quinone), mitochondrial (Plasmodium falciparum (isolate 3D7)) (UniProt Q08210); assay: inhibition of P. falciparum DHODH – biochemical, C-terminal His tag, absorbance 600 nm, primary screen (AID 1175); settings: PfDHODH enzyme, DCIP absorbance 600 nm; higher = more signal, called active from +8 up or from −8 down;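 further: recombinant parasite enzyme with a five histidine tag at its C terminus; test concentration not given here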
Dihydroorotate dehydrogenase (quinone), mitochondrial (Plasmodium falciparum (isolate 3D7)), sequence (Q08210 whole entry, looked up): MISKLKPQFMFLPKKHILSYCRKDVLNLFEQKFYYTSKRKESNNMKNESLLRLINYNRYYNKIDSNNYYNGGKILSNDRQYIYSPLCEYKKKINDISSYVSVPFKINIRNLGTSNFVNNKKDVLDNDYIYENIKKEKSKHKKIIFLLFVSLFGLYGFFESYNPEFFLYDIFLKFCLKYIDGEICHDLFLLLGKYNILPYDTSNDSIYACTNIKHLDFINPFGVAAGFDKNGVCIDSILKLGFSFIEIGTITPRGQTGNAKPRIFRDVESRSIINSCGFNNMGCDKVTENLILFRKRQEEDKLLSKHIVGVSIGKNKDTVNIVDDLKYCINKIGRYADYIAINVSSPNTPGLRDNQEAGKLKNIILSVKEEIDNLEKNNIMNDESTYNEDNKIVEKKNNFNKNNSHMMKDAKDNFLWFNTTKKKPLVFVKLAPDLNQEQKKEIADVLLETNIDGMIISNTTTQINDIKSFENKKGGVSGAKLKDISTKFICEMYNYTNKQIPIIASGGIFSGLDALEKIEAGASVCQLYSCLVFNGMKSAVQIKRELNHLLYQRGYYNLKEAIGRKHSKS

[5] = inhibition of PAO1 biofilm formation – strain PAO1, LB-PBS medium, absorbance 600 nm, primary screen (AID 1176); further: test concentration not given here; settings: P. aeruginosa PAO1 growth/biofilm, A600, 12 h; higher = more signal
[6] = growth modulation of vineyard yeast isolate – strain RM11-1a, OD600, basal, 24 h, primary screen (AID 1177);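 further: cultures grown under basal conditions with no added stressor; test concentration not given here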; settings: S. cerevisiae RM11-1a growth, OD600, 24 h; higher = more signal, called active from +8 up or from −8 down
[7] = growth of efflux-deficient E. coli DRC39 – strain DRC39, OD650, 24 h, E. coli filamentation inducers, primary screen (AID 1178);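 further: growth measured as culture turbidity by optical density at 650 nm; test concentration not given here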; settings: E. coli DRC39 acrAB, higher = more signal, called active from +8 up or from −8 down
[8] = growth of efflux-deficient E. coli DRC39 – strain DRC39, OD650, 48 h, E. coli filamentation inducers, primary screen (AID 1179);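 further: screen aims at cell division blockers that make cells filament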; settings: E. coli DRC39 delta-acrAB growth, higher = more signal, called active from +8 up or from −8 down
[9] = viability profiling in RPMI8226 myeloma cells – cell-based, resazurin fluorescence, basal, 24 h, PK04 Diversity Set, profiling panel (AID 1180); settings: higher = more signal;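 further: RPMI8826 multiple myeloma cell line at 5000 cells per well; test concentration not given here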
[10] = target: E3 ubiquitin-protein ligase XIAP (Homo sapiens) (UniProt P98170); assay: small molecules binding XIAP protein – biophysical, small-molecule microarray, fluorescence 635 nm, primary screen (AID 1181); settings: higher = more signal;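 further: score merges 667 nm emission and signal to noise over triplicate slides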
E3 ubiquitin-protein ligase XIAP (Homo sapiens), sequence (P98170 whole entry, looked up): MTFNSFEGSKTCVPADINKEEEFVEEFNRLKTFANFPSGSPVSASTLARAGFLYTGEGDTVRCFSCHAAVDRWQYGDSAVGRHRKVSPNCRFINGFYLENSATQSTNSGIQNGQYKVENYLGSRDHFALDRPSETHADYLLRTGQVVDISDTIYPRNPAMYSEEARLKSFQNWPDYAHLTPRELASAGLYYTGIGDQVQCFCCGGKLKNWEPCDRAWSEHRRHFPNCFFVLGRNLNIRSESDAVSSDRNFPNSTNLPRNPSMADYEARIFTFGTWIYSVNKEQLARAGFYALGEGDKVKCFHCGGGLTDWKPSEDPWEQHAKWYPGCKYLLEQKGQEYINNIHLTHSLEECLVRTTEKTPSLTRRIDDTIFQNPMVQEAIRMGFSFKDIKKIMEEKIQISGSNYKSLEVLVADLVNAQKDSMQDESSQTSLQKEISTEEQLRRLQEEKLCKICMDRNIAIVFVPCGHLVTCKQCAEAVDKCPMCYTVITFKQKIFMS

SMILES | z-score [1] | z-score [2] | z-score [3] | composite z-score [4] | z-score [5] | z-score [6] | z-score [7] | z-score [8] | z-score [9] | composite z-score [10]
O=C1OCC=C[C@H]2OC34C=CCN(Cn5nnc6ccccc65)C(=O)[C@H]3N(CCO)C(=O)[C@@H]4[C@@H]12 (stereo not given in full) | -0.779 | 0.818 (inactive) | -0.176 (inactive) | -0.642 (inactive) | -0.332 (inactive) | -0.581 (inactive) | 0.0034 (inactive) | -0.0669 (inactive) | -0.256 | -0.0749
CC(C)C[C@@H]1NC(=O)[C@H]2C[C@@H](C(=O)O)[C@@H](c3cccc(OCCO)c3)N2C1=O | 0.109 | -0.25 (inactive) | -0.636 (inactive) | -1.19 (inactive) | 0.202 (inactive) | -0.79 (inactive) | -0.191 (inactive) | 0.421 (inactive) | 0.462 | 0.0845
O=C(NC1CC1)[C@@H]1c2ccccc2C(=O)N(C2CCCCC2)[C@H]1c1ccc(CO)cc1 | -0.358 | 0.678 (inactive) | -1.27 (inactive) | -0.245 (inactive) | 0.292 (inactive) | -0.456 (inactive) | -0.185 (inactive) | 0.138 (inactive) | -0.166 | -0.323
CCCN1C(=O)[C@@]2(c3ccc([N+](=O)[O-])cc3)CC(=O)N(C3CCCCC3)[C@@H]2c2ccc(CO)cc21 | -0.225 | 1.88 (inactive) | -0.674 (inactive) | -24.3 (active) | 0.944 (inactive) | 1.89 (inactive) | 0.197 (inactive) | -1.27 (inactive) | -0.606 | -0.0773
C=CCC(OC(C)=O)[C@@H]1[C@@H](N(Cc2ccc(-c3ccccc3)cc2)C(=O)Cc2ccc(OC)cc2)c2cc(OCCCO)ccc2N1C(=O)Cc1ccc(OC)cc1 (stereo not given in full) | -0.626 | 0.118 (inactive) | -0.622 (inactive) | -0.0632 (inactive) | 0.186 (inactive) | -0.565 (inactive) | -0.105 (inactive) | -0.403 (inactive) | -0.357 | -0.185
CC[C@@H](O[Si](C#C[Si](C(C)C)(C(C)C)C(C)C)(C(C)C)C(C)C)c1cn([C@H](C)c2ccccc2)nn1 | -0.0011 | 1.66 (inactive) | 0.248 (inactive) | 0.308 (inactive) | 0.596 (inactive) | 0.887 (inactive) | -0.263 (inactive) | 0.142 (inactive) | 0.328 | -0.209
COC(=O)C(CC#Cc1ccc2c(c1)[C@]1(C(=O)N2)[C@H](C(N)=O)[C@H]2C(=O)O[C@H](c3ccccc3)[C@H](c3ccccc3)N2[C@@H]1c1ccccc1OCCO)C(=O)OC | -2.07 | 0.289 (inactive) | -9.27 (active) | 1.53 (inactive) | 2.35 (inactive) | 2.62 (inactive) | 0.0025 (inactive) | 0.957 (inactive) | -7.44 | 0.0289
CO[C@H]1O[C@H](CO)[C@@H](OC(=O)Nc2cccc(F)c2)[C@H](OC(=O)c2cc3ccccc3[nH]2)[C@H]1OC(=O)c1cc2ccccc2[nH]1 | -2.49 | -0.21 (inactive) | -2.63 (inactive) | -0.603 (inactive) | 1.1 (inactive) | -0.67 (inactive) | 0.181 (inactive) | 1.02 (inactive) | -2.46 | 0.331
O=C1NC(=O)C2C1C=CC(C(O)C(O)CO)N2Nc1ccccn1 (stereo not given) | -0.908 | 0.802 (inactive) | -0.872 (inactive) | -0.683 (inactive) | 1.11 (inactive) | -0.645 (inactive) | -0.0259 (inactive) | 0.61 (inactive) | -0.885 | -0.195
CCCCC=C[C@@H](NC(=O)C(C)(C)C)c1ccccc1 | -1.12 | 2.43 (inactive) | -2.58 (inactive) | 0.507 (inactive) | 0.563 (inactive) | 2.07 (inactive) | -0.275 (inactive) | -0.0819 (inactive) | -3.59 | -0.0095
C=CC[C@H](O)c1ccc(O)c(F)c1 | -0.632 | -2.36 (inactive) | -0.711 (inactive) | -0.0056 (inactive) | 0.131 (inactive) | -0.498 (inactive) | 0.117 (inactive) | 0.0282 (inactive) | -0.0926 | -0.0088
COc1cc2c(cc1OC)CN(C(=O)[C@@H]1[C@H]3C(=O)O[C@H](c4ccccc4)[C@H](c4ccccc4)N3[C@H](c3ccc(O)cc3)[C@@]13C(=O)Nc1ccc(C#CC4=CCCCC4)cc13)CC2 | 0.192 | 0.45 (inactive) | 0.466 (inactive) | -0.151 (inactive) | 0.297 (inactive) | 1.48 (inactive) | -0.0342 (inactive) | 0.675 (inactive) | 0.233 | -0.0108
C=C[C@H](C)[C@@H](OC(=O)Nc1ccc(SC)cc1)c1ccc(OCCO)cc1 | -1.01 | -0.773 (inactive) | -0.715 (inactive) | 0.918 (inactive) | 0.696 (inactive) | 1.08 (inactive) | -1.55 (inactive) | -1.71 (inactive) | -0.894 | -0.208
C[N+](C)(C)CCCC[C@@H]1NC(=O)[C@H]2C[C@@H](C(=O)NCCCCCN)[C@@H](c3ccc(O)cc3)N2C1=O | 0.372 | -0.589 (inactive) | 0.715 (inactive) | -1.86 (inactive) | -1.14 (inactive) | -0.683 (inactive) | 0.553 (inactive) | 0.751 (inactive) | 1.24 | 0.0017
CCCCCCc1nc(-c2ccc(OC)nc2)c(C)c2c1[Si](C(C)C)(C(C)C)OC2 | 0.167 | -0.121 (inactive) | 1.86 (inactive) | -3 (inactive) | 0.444 (inactive) | -0.745 (inactive) | 0.746 (inactive) | -0.0026 (inactive) | 0.781 | 0.128
O=C1O[C@@H](c2ccccc2)[C@@H](c2ccccc2)N2[C@@H](c3ccc(OCCO)cc3)[C@]3(C(=O)Nc4ccc(C#CC5=CCCCC5)cc43)[C@@H](C(=O)Nc3nc4ccccc4s3)[C@H]12 | -0.533 | 1.46 (inactive) | -1.21 (inactive) | -4.05 (inactive) | 3.52 (inactive) | 2.53 (inactive) | -0.304 (inactive) | 0.141 (inactive) | -1 | -0.339
COC(=O)C1=CC(CCCO)=CC(c2ccc(CN3CCCC3)cc2)N(C)C=C1C(=O)OC (stereo not given) | 0.407 | 0.0335 (inactive) | -0.381 (inactive) | -1.58 (inactive) | 0.543 (inactive) | 0.326 (inactive) | 0.98 (inactive) | 1.32 (inactive) | 0.154 | -0.153
COc1ccc([Si](C)(C)[C@H]2[C@H](CC(=O)N3CCC[C@H]3CO)O[C@@]3(C(=O)N(C)c4c(Br)cc(C)cc43)[C@@H]2C)cc1 | 0.728 | -0.966 (inactive) | 0.968 (inactive) | -1.3 (inactive) | 0.92 (inactive) | 0.301 (inactive) | 0.541 (inactive) | 0.24 (inactive) | 0.235 | 1.43
C=C(C)C1CN([C@H](CO)c2ccccc2)C(=O)/C1=C\c1ccccc1 (stereo not given in full) | -0.607 | -5.73 (inactive) | 0.44 (inactive) | -2.88 (inactive) | -0.234 (inactive) | 0.119 (inactive) | 0.408 (inactive) | -0.719 (inactive) | 0.064 | 0.126
O=C(NCC(F)(F)F)[C@@H]1c2ccccc2C(=O)N(Cc2cc(C(F)(F)F)cc(C(F)(F)F)c2)[C@H]1c1ccc(CO)cc1 | 0.0606 | 1.26 (inactive) | 0.885 (inactive) | 0.398 (inactive) | -0.0249 (inactive) | 0.378 (inactive) | 0.783 (inactive) | 1.41 (inactive) | 1.1 | 0.295
CC[C@@H](O[Si](C#C[Si](C(C)C)(C(C)C)C(C)C)(C(C)C)C(C)C)c1cn([C@H](CO)Cc2ccccc2)nn1 | 1.03 | 1.79 (inactive) | 0.604 (inactive) | -0.572 (inactive) | 0.183 (inactive) | 0.959 (inactive) | -0.316 (inactive) | 0.413 (inactive) | 1.24 | -0.207
[N-]=[N+]=NCc1ccccc1C[C@]1(C(=O)N2CCCCC2)COC(c2ccc(OCCCO)cc2)=N1 | 0.894 | -0.749 (inactive) | -0.0967 (inactive) | -0.0119 (inactive) | 0.0405 (inactive) | 2.36 (inactive) | 1.4 (inactive) | 0.815 (inactive) | 0.791 | -0.0604
CCCCCN1CC=CC23O[C@@H]4/C=C\CCCOC(=O)C4[C@H]2C(=O)N(CCCCCO)[C@@H]3C1=O (stereo not given in full) | 0.809 | -1.17 (inactive) | 1.33 (inactive) | -0.869 (inactive) | 0.0962 (inactive) | -1.08 (inactive) | 0.279 (inactive) | -0.0568 (inactive) | 1.33 | 0.165
CC(C)c1ccc(NN2C(C(O)c3ccccc3)C=CC3C(=O)N(c4ccccc4)C(=O)C32)cc1 (stereo not given) | 0.685 | -1.79 (inactive) | -2.57 (inactive) | 1.25 (inactive) | 1.16 (inactive) | 1.58 (inactive) | 0.493 (inactive) | 0.289 (inactive) | 0.039 | -0.0669
C=CC[C@@]1(C(=O)NCCCOC)N=C(c2ccc(OCCCO)cc2)O[C@@H]1c1ccccc1CN=[N+]=[N-] | 0.891 | -0.574 (inactive) | 0.961 (inactive) | 0.346 (inactive) | -0.248 (inactive) | -0.343 (inactive) | 0.914 (inactive) | 0.831 (inactive) | 0.803 | 0.289
